Experimental data reported in PubChem BioAssay AID2578 (National Center for Advancing Translational Sciences (NCATS), 2010).
A number with no mark means an inactive call. Calls follow the shape of the dose curve; as a rule, active = well fitted curve in the direction sought with a large enough effect; inactive = no such curve, though single readings can be large or run the other way.

Target: Alpha-galactosidase A (Homo sapiens) (UniProt P06280)
Assay: qHTS Assay for Inhibitors and Activators of N370S glucocerebrosidase as a Potential Chaperone Treatment of Gaucher Disease: Alpha-Galactosidase Counterscreen
Conditions: purified enzyme, 4-MU-alpha-Gal fluorescence, 20 min; series mostly up to 57.5 µM; activity change, negative = inhibition: at the top concentration
From the text: NIH Chemical Genomics Center [NCGC] NIH Molecular Libraries Probe Production Centers Network [MLPCN] MLPCN Grant: MH086442-01 Assay Submitter (PI): Wei Zheng Glucocerebrosidase (GC) catalyzes the hydrolysis of beta-glucocerebroside to glucose and ceramide in lysosomes. Mutations in the glucocerebrosidase gene result in Gaucher disease, an autosomal recessive lysosomal storage disorder. Many of the mutations encountered in patients with Gaucher disease are missense alterations that may cause misfolding, decreased stability and/or mistrafficking of this lysosomal protein. […] These inhibitors include iminosugar analogs and three non-iminosugar inhibitors identified from a previous HTS of 62,000 compounds with the wild type recombinant enzyme. However, the enhancement of enzyme activity by the chaperone action of an enzyme inhibitor must be balanced against the direct inhibition of the enzyme. An enzyme activator could also function as a chaperone by binding to the enzyme and helping to correct its misfolding and mistrafficking. While activators for GC have not yet been identified, they may have better therapeutic potential than inhibitors. Therefore the discovery and development of chemical activators may provide a new strategy for the chaperone therapy. To characterize compound selectivity, selected hits from the primary screen were screened against purified alpha-galactosidase, a related sugar hydrolase. Alpha-galactosidase is a homodimeric glycoprotein that hydrolyzes the terminal alpha-galactosyl moieties from glycolipids and glycoproteins.
NCGC Assay Protocol Summary: This is a fluorogenic enzyme assay with 4-Methylumbelliferyl alpha-D-galactopyranoside as the substrate and human […] as the enzyme preparation. Upon the hydrolysis of this fluorogenic substrate, the resulting product, […]. 4-Methyllumbelliferone, can be excited at 365 nm and emits at 440 nm. This fluorescence which can be detected by a standard fluorescence plate reader. Data were normalized to the controls for basal activity (without enzyme) and 100% activity (with enzyme). In the AC50 values were determined from concentration-response data modeled with the standard Hill equation. Assay buffer: 50 mM citric acid (titrated with potassium phosphate to pH 4.5), 0.005% Tween-20, pH 4.5. (pH 4.5 is an optimal condition for this enzyme assay) 1536-well assay protocol for the human alpha-galactosidase: (1) Add 2 ul/well of enzyme (12 nM final) (2) Add 23 nL compounds in DMSO solution. The final titration was 0.7 nM to 77 uM. (3) Add 1 ul of substrate ([…]) (4) Incubate at room temperature for 20 min. (5) Add 2 ul stop solution (1M NaOH and 1M Glycine mixture, pH 10) (6) Detect the assay plate in a ViewLux plate reader (PerkinElmer) with Ex=365 nm and Em=440nm. Keywords: MLSMR, MLPCN, NIH Roadmap, qHTS, NCGC, : Alpha-galactosidase, Fabry Disease, pharmacological chaperone, chaperone therapy

Sequence of Alpha-galactosidase A (Homo sapiens) (P06280 whole entry, looked up): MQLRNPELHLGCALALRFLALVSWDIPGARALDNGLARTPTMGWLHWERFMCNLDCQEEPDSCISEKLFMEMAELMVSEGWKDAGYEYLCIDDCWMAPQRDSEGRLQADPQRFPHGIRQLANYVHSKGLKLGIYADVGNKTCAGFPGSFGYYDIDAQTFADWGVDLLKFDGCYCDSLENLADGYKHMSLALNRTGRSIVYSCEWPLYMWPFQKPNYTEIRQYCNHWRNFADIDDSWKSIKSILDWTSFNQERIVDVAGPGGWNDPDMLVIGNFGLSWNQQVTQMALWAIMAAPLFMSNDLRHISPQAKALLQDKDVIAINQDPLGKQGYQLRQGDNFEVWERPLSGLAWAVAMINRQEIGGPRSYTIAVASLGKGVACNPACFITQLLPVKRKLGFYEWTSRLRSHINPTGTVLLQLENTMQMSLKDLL

| Compound | activity change, negative = inhibition [%] |
| --- | --- |
| O=S(=O)(c1ccccc1Cl)N1CCN(c2nc(-c3ccccc3)nc3ccccc23)CC1 | -14.7 |
| CCOc1ccc(S(=O)(=O)N2CCN(c3nc(-c4ccccc4)nc4ccccc34)CC2)cc1OCC | -8.78 |
| O=S(=O)(c1ccc(F)cc1)N1CCN(c2nc(-c3cccc(Br)c3)nc3ccccc23)CC1 | -5.82 |
| O=S(=O)(c1ccc(C(F)(F)F)cc1)N1CCN(c2nc(-c3ccccc3)nc3ccccc23)CC1 | -13.6 |
| N#Cc1ccc(S(=O)(=O)N2CCN(c3nc(-c4ccccc4)nc4ccccc34)CC2)cc1 | -7.6 |
| COc1ccc(S(=O)(=O)N2CCN(c3nc(-c4cccs4)nc4ccccc34)CC2)cc1 | -17.2 |
| Cc1ccc(S(=O)(=O)N2CCN(c3nc(-c4ccccc4)nc4ccccc34)CC2)cc1 | -7.65 |
| O=S(=O)(c1cccc(Cl)c1)N1CCN(c2nc(-c3ccccc3)nc3ccccc23)CC1 | -12.9 |
| CC(C)(C)c1ccc(S(=O)(=O)N2CCN(c3nc(-c4ccccc4)nc4ccccc34)CC2)cc1 | -7.91 |
| O=[N+]([O-])c1ccccc1S(=O)(=O)N1CCN(c2nc(-c3ccccc3)nc3ccccc23)CC1 | -2.94 |
| O=S(=O)(c1ccc(Cl)cc1)N1CCN(c2nc(-c3cccs3)nc3ccccc23)CC1 | -5.18 |
| CCOc1ccc(S(=O)(=O)N2CCN(c3nc(-c4ccccc4)nc4ccccc34)CC2)cc1 | -10.2 |
| O=S(=O)(c1ccc(Br)cc1)N1CCN(c2nc(-c3ccccc3)nc3ccccc23)CC1 | -12.8 |
| O=S(=O)(c1ccccc1F)N1CCN(c2nc(-c3cccs3)nc3ccccc23)CC1 | -14.7 |
| O=S(=O)(c1ccc2ccccc2c1)N1CCN(c2nc(-c3cccs3)nc3ccccc23)CC1 | -3.64 |
| O=S(=O)(c1ccccc1)N1CCN(c2nc(-c3cccs3)nc3ccccc23)CC1 | -11.3 |
| COc1ccc(-c2nc(N3CCN(S(=O)(=O)c4ccc(C)cc4)CC3)c3ccccc3n2)cc1 | -1.79 |
| Cc1ccc(-c2nc(N3CCN(S(=O)(=O)c4ccc(F)cc4)CC3)c3ccc(Cl)cc3n2)cc1 | -10.4 |
| O=S(=O)(c1ccc2c(c1)CCCC2)N1CCN(c2nc(-c3ccccc3)nc3ccccc23)CC1 | -3.8 |
| COc1ccc(-c2nc(N3CCN(S(=O)(=O)c4ccc(F)cc4)CC3)c3ccccc3n2)cc1 | -10.8 |
| O=S(=O)(c1ccc(Br)cc1)N1CCN(c2nc(-c3cccs3)nc3ccccc23)CC1 | -8.57 |
| O=S(=O)(c1ccc(Cl)cc1)N1CCN(c2nc(-c3ccccc3)nc3ccccc23)CC1 | -12.8 |
| Cc1ccc(S(=O)(=O)N2CCN(c3nc(-c4ccc(F)cc4)nc4cc(Cl)ccc34)CC2)cc1 | -11.1 |
| O=[N+]([O-])c1ccccc1S(=O)(=O)N1CCN(c2nc(-c3cccs3)nc3ccccc23)CC1 | -7.26 |
| O=S(=O)(c1ccc(F)cc1)N1CCN(c2nc(-c3cccs3)nc3ccccc23)CC1 | -9.22 |
| O=S(=O)(c1ccccc1Br)N1CCN(c2nc(-c3cccs3)nc3ccccc23)CC1 | -8.16 |
| O=S(=O)(c1ccc2c(c1)OCCO2)N1CCN(c2nc(-c3ccccc3)nc3ccccc23)CC1 | -12.6 |
| O=S(=O)(c1ccc(Cl)cc1)N1CCN(c2nc(-c3ccc(Cl)cc3)nc3ccccc23)CC1 | -12.3 |
| O=S(=O)(c1cccc(Br)c1)N1CCN(c2nc(-c3cccs3)nc3ccccc23)CC1 | -6.89 |
| O=S(=O)(c1ccc(F)cc1)N1CCN(c2nc(-c3ccccc3)nc3ccccc23)CC1 | -9.18 |
